From PubChem BioAssay AID686978 (National Center for Advancing Translational Sciences (NCATS), 2013)
In all, about 420,000 compounds went through this assay and about 64,000 (15%) were called active. Another 27% or so got no clear call; they are omitted. The list is a sample of the results. A number with no mark means an inactive call. Calls come from the whole dose curve; as a rule, active = well fitted inhibition curve with a large enough effect; inconclusive = small, poorly fitted or top-dose-only effect; inactive = flat fitted curve, though single readings scatter.

Experiment: qHTS for Inhibitors of human tyrosyl-DNA phosphodiesterase 1 (TDP1): qHTS in cells in absence of CPT; note: nearly all actives have a fitted effect of over 55% in size
Conditions: DT40 Tdp1-/- hTDP1 cells, no CPT, ATP luminescence, 48 h; activity change, negative = growth inhibition: at 46.2 µM (top of the series)
Procedure, shortened: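 Readout: luminescence from CellTiter-Glo after 30 min in the dark at RT. Cells: DT40 Tdp1-/- with stable hTDP1, 400/well. Exposure: compounds alone, ≥48 hr, 37 °C.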
% is set by controls: 0 for no effect and ±100 for the full control effect; potency is the fitted concentration of half-maximal effect.

| Compound | activity change, negative = growth inhibition | Potency |
| --- | --- | --- |
| CCCN(CCC)S(=O)(=O)c1ccc(C(=O)N2CC3CCC(CC3)C2)cc1 |  | 23.1 µM (active) |
| O=C(NCC1CCCO1)c1cc2c([nH]c3ccccc32)c(-c2ccc(F)cc2)n1 (stereo unspecified) |  | 1.84 µM (active) |
| CCOC(=O)N1CCN(C(=O)CNC(=O)Cc2ccc(Cl)cc2)CC1 | -16.7% |  |
| COc1cc(OC)cc(C(=O)Nc2ccc(-c3nc4ccccc4o3)c(O)c2)c1 |  | 16.4 µM (active) |
| CC(C)(C)Nc1nc(-c2ccccn2)nc2ccccc12 |  | 4.11 µM (active) |
| CCOC(=O)c1cc2c(=O)n3ccccc3nc2n(CCCOC)c1=NC(=O)C(C)Oc1ccccc1 (stereo unspecified) | -24.7% |  |
| Oc1ccc(Cl)cc1/C=N/c1nc2ccccc2[nH]1 | -2.28% |  |
| CCCCn1nc(C(=O)N2CCc3ccccc32)c2ccccc2c1=O |  | 16.4 µM (active) |
| Oc1ccccc1CNc1ncc(Br)cc1Br | -23.9% |  |
| C=CCN1C(=O)C(Cc2ccc(OCC)cc2)SC1=Nc1ccc(C(=O)O)cc1 (stereo unspecified) | 6.09% |  |
| COCC(=O)N=Nc1c(O)[nH]c2ccccc12 | -18.6% |  |
| COC(=O)c1ccc(S(=O)(=O)N(CCO)Cc2ccccc2)n1C | -7.81% |  |
| Cc1ccc(S(=O)(=O)Nc2nc(C)cc(-n3nc(C)cc3C)n2)cc1 | -1.59% |  |
| COC(=O)c1ccc(COc2ccc(/C=N/NC(=O)C(=O)Nc3ccc(OC)cc3)cc2OC)o1 | -23.3% |  |
| O=C(COC(=O)c1cccc(Cl)c1)Nc1ccc2[nH]c(=O)[nH]c2c1 | -12.1% |  |
| CC1CC1C(=O)OCC(=O)c1c(N)n(C)c(=O)n(C)c1=O (stereo unspecified) | 8.67% |  |
| O=C(COC(=O)c1cc(S(=O)(=O)N2CCCCC2)ccc1Cl)NCc1ccco1 | -21.6% |  |
| CC1OC2C(OC1C)N(S(C)(=O)=O)CCN2S(C)(=O)=O (stereo unspecified) | -1.96% |  |
| Cc1ccccc1N(C(=O)CNC(=O)c1cccs1)C(C(=O)NC1CCCC1)c1ccncc1 (stereo unspecified) | -4.76% |  |

| Compound | activity change, negative = growth inhibition | Potency |
| --- | --- | --- |
| C[C@H](NC(=O)C1CC(=O)N(c2ccc3c(c2)OCCO3)C1)C(=O)N1CCC(C(=O)O)CC1 (stereo partly specified) | 17.9% |  |
| CCN(CC)CCCSc1nc2ccccc2s1 | -17.6% |  |
| CC(Sc1nnc(-c2cccs2)n1C1CC1)C(=O)NCC1CCCO1 (stereo unspecified) | -3.43% |  |
| Cc1ccc(C(=O)OCC(=O)N2CCCCCC2)cc1S(=O)(=O)N1CCOCC1 | 4.19% |  |
| CSc1nnnn1-c1c(C)cc(C)cc1C | 7.83% |  |
| CN1CCN(C(=O)c2ccccc2NC(=O)COc2ccccc2Cl)CC1 | -5.01% |  |
| O=C(NCc1cccc(Cl)c1)C1CCN(c2nnc(N3CCCC3=O)s2)CC1 | 1.66% |  |
| N#Cc1ccsc1NC(=O)CN1CCCCC1 | -24.9% |  |
| COc1ccc(CC(=O)Nc2nc(-c3ccc(F)c(F)c3)cs2)cc1OC |  | 6.51 µM (active) |
| CCCc1nc2c(C)cc(-c3nc4ccccc4n3C)cc2n1Cc1ccc(-c2ccccc2C(=O)O)cc1 | -19.6% |  |
| CCNC(=O)CC1C(=O)N(c2ccc(F)cc2)C(=O)N1Cc1ccc(C)cc1 (stereo unspecified) | 2.75% |  |
| CC(CCc1ccccc1)NC(=O)COC(=O)c1ccc(F)cc1 (stereo unspecified) | -0.972% |  |
| CC1(C)CC(=O)c2cc(C(=O)NCc3ccccc3)c(=O)[nH]c2C1 | -21.1% |  |
| Cc1cccc(NC(=O)/C=C/c2ccc3c(c2)OCO3)n1 |  | 18.4 µM (active) |
| CCOc1ccc(NC(=O)CC2C(=O)N(c3ccccc3)C(=O)N2CCOC)cc1 (stereo unspecified) | 0.538% |  |
| Cc1nc(C(F)(F)F)ccc1C(=O)N1CCC1(C)C(=O)NS(=O)(=O)c1ccccc1 (stereo unspecified) | -4.76% |  |
| CCc1ccc(-c2nc(SCC(=O)NC3CCCC3)n[nH]2)cc1 |  | 23.1 µM (active) |
| O=C(c1cccc(S(=O)(=O)N2CCOCC2)c1)N1CCOCC1 | 3.04% |  |
| CCOc1ccc(-c2nnn(CC(=O)N3CCN(c4ccc(F)cc4)CC3)n2)cc1OCC | -10.8% |  |

| Compound | activity change, negative = growth inhibition | Potency |
| --- | --- | --- |
| COC(=O)C(C)n1cnc2c(nnn2-c2cccc(Cl)c2)c1=O (stereo unspecified) | -2.72% |  |
| NNC(=O)CNC(c1ccccc1)c1cc(Cl)ccc1NC(=O)c1ccccc1 (stereo unspecified) | -9.24% |  |
| CC(C)NC(=S)Nc1cccc2cnccc12 | 2.15% |  |
| CCOC(=O)c1c(NC(=O)c2ccc(S(=O)(=O)N(C)CC3CCCO3)cc2)sc2c1CC(C)(C)NC2(C)C (stereo unspecified) | -27.4% |  |
| Cc1c(S(=O)(=O)O)oc2c1C(=O)C(=O)c1c-2ccc2c1CCCC2(C)C | -8.76% |  |
| O=[N+]([O-])c1cccc(S(=O)(=O)N2CCCCCC2)c1 | -29.9% |  |
| COc1cc(C(=O)Nc2ccc(OCc3cc(=O)n4cc(C)sc4n3)cc2)cc(OC)c1OC | -12.9% |  |
| CC(=O)c1c(N2CCOCC2)nc(=S)n(-c2cc(C)ccc2C)c1C | -13.9% |  |
| Cc1nn(CC(=O)Nc2ccc(F)cc2)c(=O)c2ccccc12 | 1% |  |
| COc1ccc(S(=O)(=O)N2CCN(CC(=O)NCC3(N4CCOCC4)CCCCC3)CC2)cc1 | -5.53% |  |
| COc1ccc(CCNC(=O)c2cc3cccc4c3n2CC(C)S4)c(OC)c1OC (stereo unspecified) |  | 11.6 µM (active) |
| Cc1onc(C(=O)NN)c1C(=O)N1CCN(C(c2ccccc2)c2ccccc2)CC1 | -18.3% |  |
| COc1ccc2oc(=O)c(-c3cn4c(n3)sc3cc(OC)ccc34)cc2c1 | -13.4% |  |
| Cc1csc(NC(=O)c2ccc(-c3ccc(Cl)cc3Cl)o2)n1 |  | 5.17 µM (active) |
| COc1ccc(C(=O)NCc2ccc(Cl)cc2)cc1S(=O)(=O)N1CCCC1 | -9.45% |  |
| Cc1ccc(C(=O)N2CCN(C(=O)N3CCOCC3)CC2)cc1 | -0.848% |  |
| Cc1ccccc1NC(=O)CCNS(=O)(=O)c1ccc2[nH]c(=O)oc2c1 | -1.56% |  |
| CC1(c2ccccc2Cl)NC(=O)N(CC(=O)NC(=O)NCc2ccco2)C1=O (stereo unspecified) | -5.22% |  |
